Results published in PubChem BioAssay (NCATS).
Inconclusive results are not listed. Where a call stands in place of a potency, no number is given. Calls of active or inactive are those of the source. Unless noted, calls follow the shape of the dose curve; as a rule, active = well fitted curve in the direction sought with a large enough effect; inconclusive = small, poorly fitted or top-dose-only effect, or another doubt; inactive = no such curve, though single readings can be large; an effect the other way counts as inactive or inconclusive.

What was measured:
[1] = qHTS for Inhibitors of the Aldehyde Dehydrogenase Family (ALDH1A2, ALDH1A3, ALDH2, ALDH3A1) (AID 2061307); conditions: ALDH inhibition qHTS; series mostly up to 50.3 µM; also: nearly all actives have a fitted effect of over 50% in size
[2] = molecular target: Aldehyde dehydrogenase, mitochondrial (Homo sapiens) (UniProt P05091); assay: qHTS for Inhibitors of the Aldehyde Dehydrogenase Family (ALDH2) Primary screen (AID 2061308); conditions: ALDH2 enzyme inhibition qHTS, 1536-well; series mostly up to 56 µM; also: nearly all actives have a fitted effect of over 55% in size; also: potency is read from the fitted curve at half-maximal effect
[3] = molecular target: Retinaldehyde dehydrogenase 3 (Homo sapiens) (UniProt P47895); assay: qHTS for Inhibitors of the Aldehyde Dehydrogenase Family (ALDH1A3) Validation screen (AID 2061312); conditions: ALDH1A3 enzyme inhibition qHTS validation, fluorescence; series mostly up to 84.7 µM; also: nearly all actives have a fitted effect of over 45% in size; also: potency is read from the fitted curve at half-maximal effect
[4] = molecular target: Retinaldehyde dehydrogenase 3 (Homo sapiens) (UniProt P47895); assay: qHTS for Inhibitors of the Aldehyde Dehydrogenase Family (ALDH1A3) Primary screen (AID 2061315); conditions: ALDH inhibition qHTS; series mostly up to 56 µM; also: potency is read from the fitted curve at half-maximal effect
[5] = molecular target: Aldehyde dehydrogenase, mitochondrial (Homo sapiens) (UniProt P05091); assay: qHTS for Inhibitors of the Aldehyde Dehydrogenase Family (ALDH2) Confirmatory screens (AID 2061303; active = well fitted inhibition curve with a large enough effect; title and protocol of this record describe different tests; also: nearly all actives have a fitted effect of over 45% in size; also: potency is read from the fitted curve at half-maximal effect); conditions: ALDH inhibition qHTS; series mostly up to 45.4 µM
[6] = molecular target: Retinaldehyde dehydrogenase 3 (Homo sapiens) (UniProt P47895); assay: qHTS for Inhibitors of the Aldehyde Dehydrogenase Family (ALDH1A3) Confirmatory screens (AID 2061311); conditions: ALDH inhibition qHTS; series mostly up to 46 µM; also: nearly all actives have a fitted effect of over 60% in size; also: potency is read from the fitted curve at half-maximal effect
[7] = molecular target: Aldehyde dehydrogenase 1A1 (Homo sapiens) (UniProt P00352); assay: qHTS for Inhibitors of the Aldehyde Dehydrogenase Family (ALDH1A1) Confirmatory screens (AID 2061316); conditions: ALDH inhibition qHTS; series mostly up to 47.3 µM; also: nearly all actives have a fitted effect of over 65% in size; also: potency is read from the fitted curve at half-maximal effect
[8] = molecular target: Retinal dehydrogenase 2 (Homo sapiens) (UniProt O94788); assay: qHTS for Inhibitors of the Aldehyde Dehydrogenase Family (ALDH1A2) Confirmation screens (AID 2061314); conditions: ALDH1A2 enzyme inhibition qHTS confirmation; series mostly up to 45.9 µM; also: nearly all actives have a fitted effect of over 65% in size; also: potency is read from the fitted curve at half-maximal effect
[9] = BET inhibitor-based combinations targeting novel dependencies in MECOM-rearranged (r) AML: OCI-AML3 cell line (AID 2202232); conditions: CellTiter-Glo luminescence, 48 h; Potency: OCI-AML3 viability; series mostly up to 46 µM; also: nearly all actives have a fitted effect of over 35% in size
In short: (§1)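 Cells were plated at 500 per well and exposed to an 11-point dose series of each drug for 48 hr. Viability was measured by CellTiter-Glo luminescence, normalized to DMSO and empty-well controls, and summarized as AUC and per-cell-line Z-AUC.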

[10] = BET inhibitor-based combinations targeting novel dependencies in MECOM-rearranged (r) AML: MV-4-11 cell line (AID 2202233); conditions: MV-4-11 AML viability, CellTiter-Glo luminescence, 48 h; series mostly up to 46 µM; also: nearly all actives have a fitted effect of over 45% in size
In short: (§2)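 Activity is given as area under the curve and as Z-AUC, mean-centred within each cell line. It comes from 11-point dose curves normalized to DMSO and empty wells. CellTiter-Glo luminescence was read after 48 hr drug exposure of 500 cells/well.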

[11] = BET inhibitor-based combinations targeting novel dependencies in MECOM-rearranged (r) AML: HNT-34 cell line (AID 2202234); conditions: HNT-34 AML viability, CellTiter-Glo luminescence, 48 h; series mostly up to 46 µM; also: nearly all actives have a fitted effect of over 35% in size
In short: as §2

[12] = BET inhibitor-based combinations targeting novel dependencies in MECOM-rearranged (r) AML: UCSD-AML1 cell line (AID 2202235); conditions: UCSD-AML1 AML cells viability, CellTiter-Glo, 48 h; series mostly up to 46 µM; also: nearly all actives have a fitted effect of over 40% in size
In short: as §2

[13] = BET inhibitor-based combinations targeting novel dependencies in MECOM-rearranged (r) AML: AML-191 cell line (AID 2202236; also: nearly all actives have a fitted effect of over 35% in size); conditions: AML-191 viability, CellTiter-Glo luminescence, 48 h; series mostly up to 46 µM
In short: as §1

[14] = BET inhibitor-based combinations targeting novel dependencies in MECOM-rearranged (r) AML: AML-194 cell line (AID 2202237; also: nearly all actives have a fitted effect of over 40% in size); conditions: AML-194 (MECOM-r AML) viability, CellTiter-Glo, 48 h; series mostly up to 46 µM
In short: as §1

[15] = BET inhibitor-based combinations targeting novel dependencies in MECOM-rearranged (r) AML: SET-2 cell line (AID 2202231); conditions: SET-2 AML cells viability, CellTiter-Glo luminescence, 48 h; viability: hits give low values, concentration not given here; also: nearly all actives have a fitted effect of over 35% in size
In short: as §1

With `Cc1cc(Nc2ccc(NC(=O)c3ccc(Nc4ccnc5ccccc45)cc3)cc2)nc(N)n1` the Potency [1] was “inactive”, the Potency [2] was “inactive” and the Potency [3] was “inactive”. For the same molecule, the Potency [4] was “inactive”.

In the case of `O=C(OCC#CCSc1nnc(-c2cccc3ccccc23)o1)C1CC1`, the Potency [5] is reported as “inactive”, the Potency [2] is reported as “inactive” and the Potency [4] is reported as “inactive”.

With `COc1cc(/C=C/C(=O)OC[C@H]2O[C@@H](OC3CC(C)=C(C(=O)O)C(C)(C)C3)[C@H](O)[C@@H](O)[C@@H]2O)cc(OC)c1O` (stereo partly specified) the Potency [2] was “inactive”.

In the case of `O=C(O[C@H]1[C@@H]2C[C@@H]3OC[C@](O)([C@@H]1Cl)[C@H]2C(O[C@@H]1O[C@H](CO)[C@@H](O)[C@H](O)[C@H]1O)O3)c1ccc(O)c(O)c1` (stereo partly specified), the Potency [2] is reported as “inactive”.

For `COc1cccc2cc3c(c(O[C@@H]4O[C@H](CO[C@@H]5O[C@H](CO)[C@@H](O)[C@H](O)[C@H]5O)[C@@H](O)[C@H](O)[C@H]4O)c12)C(C)OC3=O` (stereo partly specified), the Potency [2] was “inactive”.

In the case of `C=C1C(=O)O[C@H]2CC(=C)[C@H]3CC[C@@](C)(O)[C@@H]3CC12` (stereo partly specified), the Potency [2] is reported as “inactive”.

For `N#Cc1nc2c(nc1C#N)-c1ccccc1C2=O`, the Potency [5] was 10 µM (active), the Potency [6] was “inactive” and the Potency [7] was “inactive”.

For `Cc1ccc2nc3sc(C(=O)NC4CCCCC4)cc3cc2c1`, the Potency [5] was “inactive”, the Potency [2] was “inactive” and the Potency [4] was “inactive”.

For `O=C(NNc1ccccc1)c1ccncc1`, the Potency [1] was “inactive”, the Potency [8] was “inactive” and the Potency [7] was “inactive”. For the same molecule, the Potency [9] was “inactive”, the Potency [10] was “inactive” and the Potency [11] was “inactive”. For the same molecule, the Potency [12] was “inactive”, the Potency [13] was “inactive” and the Potency [14] was “inactive”.

For `Cc1nn(C)c2c1C(c1ccc(C(F)(F)F)cc1)C(C#N)=C(N)O2` (stereo unspecified), the Potency [2] was “inactive”, the Potency [6] was “inactive” and the Potency [3] was 6.31 µM (active). For the same molecule, the viability [15] was 87.6% (inactive), the Potency [12] was “inactive” and the Potency [13] was “inactive”.

In the case of `O=C(Nc1ccc2[nH]c(=O)oc2c1)C(=O)N1CCC(Cc2ccc(F)cc2)CC1`, the Potency [2] is reported as “inactive”, the Potency [3] is reported as “inactive” and the Potency [4] is reported as “inactive”.

In the case of `Clc1nc(CN2CCOCC2)nc2sc3c(c12)CCCC3`, the Potency [5] is reported as 4 µM (active), the Potency [2] is reported as “inactive” and the Potency [4] is reported as “inactive”.

In the case of `O=C(Nc1ccn(Cc2ccc(O)cc2C(F)(F)F)n1)c1c(F)cccc1F`, the Potency [2] is reported as “inactive”, the Potency [3] is reported as “inactive” and the Potency [4] is reported as “inactive”.

With `COc1cc(Nc2ccc([N+](=O)[O-])cc2C(=O)O)cc2ccccc12` the Potency [2] was “inactive”.

With `Cc1ccc2nc3sc(C(=O)NC4CCCC4)cc3cc2c1` the Potency [5] was “inactive”, the Potency [2] was “inactive” and the Potency [4] was “inactive”.

In the case of `COc1cc(CC(COC2OC(CO)C(O)C(O)C2O)c2cc(/C=C/CO)cc(OC)c2O)ccc1O` (stereo unspecified), the Potency [2] is reported as “inactive”.

For `CC(C)(O)c1ccn2c(-c3ccc(F)c(-c4ccc(F)cc4C#N)c3)cnc2c1F`, the Potency [2] was “inactive”, the Potency [3] was “inactive” and the Potency [4] was “inactive”.

In the case of `O=C(OC[C@H]1O[C@H](O[C@]2(CO)O[C@H](CO)[C@@H](O)[C@@H]2O)[C@H](O)[C@@H](O)[C@@H]1O)c1ccccc1`, the Potency [2] is reported as “inactive”.

In the case of `OC[C@H]1O[C@@H](Oc2cc(O)cc(-c3cc4ccc(O[C@@H]5O[C@H](CO)[C@@H](O)[C@H](O)[C@H]5O)cc4o3)c2)[C@H](O)[C@@H](O)[C@@H]1O`, the Potency [2] is reported as “inactive”.

In the case of `O=C1c2ccccc2NC(c2ccc(-c3ccc(F)cc3)o2)N1O` (stereo unspecified), the Potency [5] is reported as 1.58 µM (active), the Potency [2] is reported as 3.55 µM (active) and the Potency [8] is reported as 12.7 µM (active). For the same molecule, the Potency [4] was “inactive” and the Potency [7] was 2.52 µM (active).

In the case of `Cc1ccc(NC(=O)N2CCN(c3nc(N)nc4sc(-c5cccnc5)nc34)CC2)cc1`, the Potency [5] is reported as 0.0355 µM (active), the Potency [6] is reported as 2.52 µM (active) and the Potency [3] is reported as 2.82 µM (active). For the same molecule, the Potency [8] was 14.1 µM (active) and the Potency [7] was 28.3 µM (active).

For `Cc1ccnc(NC(=S)N2CCN(c3cccc(Cl)c3Cl)CC2)c1`, the Potency [5] was 11.3 µM (active), the Potency [2] was 6.31 µM (active) and the Potency [8] was 14.2 µM (active). For the same molecule, the Potency [7] was 3.18 µM (active).

With `c1cc(NCCc2c[nH]c3ccccc23)cc(Nc2ccncc2)c1` the Potency [5] was 25.1 µM (active), the Potency [2] was 10 µM (active) and the Potency [4] was “inactive”. The Potency [7] was 11.3 µM (active).

With `OCC1OC(Oc2cc(O)cc(/C=C/c3ccc(OC4OC(CO)C(O)C(O)C4O)cc3O)c2)C(O)C(O)C1O` (stereo unspecified) the Potency [1] was 10 µM (active), the Potency [2] was “inactive” and the Potency [4] was 4.47 µM (active).

In the case of `CNC(=S)NS(=O)(=O)c1cc(CCNC(=O)c2cc(Cl)ccc2OC)ccc1OC`, the Potency [2] is reported as “inactive”, the Potency [6] is reported as “inactive” and the Potency [3] is reported as “inactive”. The Potency [8] was “inactive”, the Potency [4] was “inactive” and the Potency [7] was 11.3 µM (active).

In the case of `Cc1ccc(CNc2ccc(N3CCN(C(=O)OC(C)(C)C)CC3)cc2)cc1`, the Potency [5] is reported as “inactive”, the Potency [2] is reported as “inactive” and the Potency [4] is reported as “inactive”.

For `COc1ccnc(NC(=S)N2CCN(c3ccc(Cl)c(Cl)c3)CC2)c1`, the Potency [5] was 4.47 µM (active), the Potency [2] was 15.8 µM (active) and the Potency [8] was 3.57 µM (active). The Potency [7] was 4 µM (active).

In the case of `Cc1ccc(OCCn2c(CCNC(=O)c3cccc(N)c3)nc3ccccc32)cc1`, the Potency [5] is reported as “inactive”, the Potency [2] is reported as “inactive” and the Potency [8] is reported as “inactive”. For the same molecule, the Potency [4] was “inactive” and the Potency [7] was “inactive”.

In the case of `COC1CC(OC2CCC3(C)C(=CCC4C3CCC3(C)C(C(C)O)CCC43O)C2)OC(C)C1OC1OC(C)C(OC2OC(COC3OC(COC4OC(CO)C(O)C(O)C4O)C(O)C(O)C3O)C(O)C(O)C2O)C(OC)C1O` (stereo unspecified), the Potency [2] is reported as “inactive”.
